Screens (PubChem BioAssay)
Pf growth 48h – P. falciparum growth inhibition at 48 hours (one generation); Potency, µM (doses to about 28.7 µM), usual class: inhibitors; 5.9% of 310,000 active; P. falciparum luciferase growth in erythrocytes, 48 h; AID 504832
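Growth was read as firefly luciferase luminescence after a 48 h, 37 C, 5% CO2 exposure of compounds to reporter-bearing P. falciparum cultures (0.1% parasitemia, 2% hematocrit final) in Albumax-supplemented RPMI 1640.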
HCV inhibitor – inhibitors of hepatitis C virus infection; Huh7.5.1 HCVcc-Cre infection, luciferase reporter, 44 h; Potency, µM (series often up to 41.8 µM), usual class: inhibitors; AID 651820; 3.4% of 340,000 active
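Reporter virus HCVcc-Cre (~0.5 moi) infects cells exposed to compound; seeding density 1,000 cells/well with 4 h settling beforehand. Luminescence, 15 sec read, taken 44 h post-infection following a 15 min RT substrate incubation.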
CHX counter – counter-screen hit for Shiga toxin inhibitors, cycloheximide; 12% of 300,000 active; AID 2314; max response, %; cell reporter, cycloheximide protein synthesis inhibition counterscreen; in the data active = max response mostly above about 13%, no sharp cut-off; inactive = mostly below about 14%; also: read at 38.3 µM for the half of the compounds with a filed dose
Shiga inhibitor – Shiga toxin inhibition; 9.2% of 290,000 active; Vero cells, Shiga toxin protein synthesis inhibition reporter; inhibition, % at 38.7 µM; in the data active = inhibition mostly above about 28%, no sharp cut-off; inactive = mostly below about 43%
AMA1 RON2 block – inhibitors of Plasmodium falciparum AMA1-RON2 interaction. 0.2% of 360,000 active. AlphaScreen AMA1-biotinylated RON2 peptide binding. Potency, µM (doses to about 58.2 µM), hits mostly inhibitors; also: nearly all actives have a fitted effect of over 45% in size
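AMA1 (3D7) with his tag at 25 nM final met compounds first, then biotinylated RON2 peptide at 25 nM; detection used donor plus acceptor beads, 10 µg/mL apiece, read by AlphaScreen after 30 min at room temperature.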
Pf growth 96h – P. falciparum growth inhibition at 96 hour, primary screen for plastid delayed-death inhibitors. P. falciparum luciferase reporter growth, 96 h. Potency, µM (series often up to 28.7 µM), usual class: inhibitors. 6.9% of 320,000 active
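Cell-based qHTS: luciferase-tagged P. falciparum in erythrocytes (2% hematocrit, 0.05% parasitemia final) incubated with compounds for 96 hours, 37 C, 5% CO2; luciferase detection reagent then added and luminescence measured.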
Hits are given with their value; [ ] = dose if it differs, or a comment. Compounds with a hit are over-represented: about 21% of the library has one in this group of screens. Unless noted, calls follow the shape of the dose curve; as a rule, active = well fitted curve in the direction sought with a large enough effect; inconclusive = small, poorly fitted or top-dose-only effect, or another doubt; inactive = no such curve, though single readings can be large; an effect the other way counts as inactive or inconclusive.

Screening Cc1ccc(Cn2nnnc2CN2CCC(c3nc4ccc(Cl)cc4[nH]3)CC2)cc1 returned Pf growth 48h inconclusive, HCV inhibitor inconclusive, CHX counter inactive, Shiga inhibitor inactive, AMA1 RON2 block inactive and Pf growth 96h inconclusive.
CC(=O)c1c(C)[nH]c(C(=O)COc2ccc3ccc(=O)oc3c2)c1C was read as Pf growth 48h 10.4µM, HCV inhibitor 8.91µM, AMA1 RON2 block inactive and Pf growth 96h inconclusive.
Screening COC(=O)c1ccc(S(=O)(=O)N(C2CCCCC2)C2CCCCC2)n1C returned Pf growth 48h 10µM, HCV inhibitor inactive, CHX counter inactive, Shiga inhibitor inactive, AMA1 RON2 block inactive and Pf growth 96h inconclusive.
Screening Cc1ccc(C)c(NCc2ccccc2CO)c1 returned Pf growth 48h inactive, HCV inhibitor inactive, CHX counter inactive, Shiga inhibitor inactive, AMA1 RON2 block inactive and Pf growth 96h inactive.
Screening CCc1ccc(N2CC(C(=O)Nc3ccc4c(c3)OCCO4)CC2=O)cc1 (centres undefined) returned Pf growth 48h inactive, HCV inhibitor inactive, CHX counter 30.6, Shiga inhibitor 81.9, AMA1 RON2 block inactive and Pf growth 96h inactive.
For Clc1ccccc1/C=N/NC1=Nc2cccc3cccc1c23 the results were Pf growth 48h inactive, HCV inhibitor inactive, CHX counter 32, Shiga inhibitor 66, AMA1 RON2 block inactive and Pf growth 96h inactive.
`CCOC(=O)c1c(-c2ccc(C)o2)csc1NC(=O)COC(=O)c1ccc(NC(N)=O)cc1` gave Pf growth 48h 8.3µM, HCV inhibitor inconclusive, CHX counter inactive, Shiga inhibitor inactive and AMA1 RON2 block inactive.
O=C(CSc1ccc(Cl)cc1)Nc1ccccc1N1CCN(C(=O)c2ccc(Cl)cc2)CC1 was read as Pf growth 48h 4.1µM, HCV inhibitor inconclusive, CHX counter inactive, Shiga inhibitor inactive, AMA1 RON2 block inactive and Pf growth 96h inconclusive.
`Cc1ccc(-n2c(N)c(C(N)=O)sc2=S)c(C)c1` gave Pf growth 48h inactive, HCV inhibitor inactive, CHX counter inactive, Shiga inhibitor inactive, AMA1 RON2 block inactive and Pf growth 96h 15µM.
For Cc1ccc2c(c1)CCCN2CC(=O)N(C)c1c(N)n(Cc2ccccc2)c(=O)[nH]c1=O the results were Pf growth 48h inactive, HCV inhibitor inactive, AMA1 RON2 block inactive[11.6 µM] and Pf growth 96h inactive.
Screening CCOC(=O)c1cccc(NC(=O)C2CCCN(S(=O)(=O)c3c(C)n[nH]c3C)C2)c1 (centres undefined) returned Pf growth 48h inactive, HCV inhibitor inactive, CHX counter inactive, Shiga inhibitor inactive, AMA1 RON2 block inactive and Pf growth 96h inconclusive.
For Nc1cc(=O)[nH]c(SCCOc2ccccc2)n1 the results were Pf growth 48h inactive, HCV inhibitor inactive, CHX counter inactive, Shiga inhibitor inactive, AMA1 RON2 block inactive and Pf growth 96h inconclusive.
`O=[N+]([O-])c1ccc(O)c(N=Cc2sc3ccccc3c2O)c1` gave Pf growth 48h inconclusive, HCV inhibitor inconclusive, CHX counter 60.0, Shiga inhibitor 60.7, AMA1 RON2 block inconclusive and Pf growth 96h inconclusive.
Cc1cc(C(=O)Nc2ccc(Cl)cc2)c2ccccc2n1 was read as Pf growth 48h inactive, HCV inhibitor inactive, CHX counter inactive, Shiga inhibitor inactive, AMA1 RON2 block inactive and Pf growth 96h inactive.
Cc1ccccc1Cn1nc(C)c(NC(=O)c2cc(-c3ccco3)on2)c1C was read as Pf growth 48h inconclusive, HCV inhibitor inactive, CHX counter inactive, Shiga inhibitor inactive, AMA1 RON2 block inactive and Pf growth 96h inactive.
For Cn1c(CS(=O)Cc2c(Cl)cccc2Cl)nnc1SCc1c(Cl)cccc1Cl (centres undefined) the results were Pf growth 48h inconclusive, HCV inhibitor inactive, CHX counter inactive, Shiga inhibitor inactive, AMA1 RON2 block inactive and Pf growth 96h 4.7µM.
For Cc1nnc(C)c2c(C)n(-c3ccc(Cl)c(N)c3)c(C)c12 the results were Pf growth 48h inactive, HCV inhibitor inconclusive, CHX counter inactive, Shiga inhibitor inactive, AMA1 RON2 block inactive and Pf growth 96h 13µM.
Screening COC(=O)c1cc(=O)nc(NNC(C)=O)s1 returned AMA1 RON2 block inactive.
`Cc1[nH]c2ccc(C(=O)O)cc2c1C` gave HCV inhibitor inactive, CHX counter inactive, Shiga inhibitor inactive, AMA1 RON2 block inactive and Pf growth 96h inactive.
`Nn1c(Cc2ccc(F)cc2)n[nH]c1=S` gave Pf growth 48h inactive, HCV inhibitor inactive, CHX counter inactive, Shiga inhibitor inactive, AMA1 RON2 block inactive and Pf growth 96h inactive.
For CC(C)CN(Cc1cc(=O)oc2cc3c(cc12)CCCC3)CC(C)C the results were Pf growth 48h 1.3µM, HCV inhibitor inactive, CHX counter inactive, Shiga inhibitor inactive, AMA1 RON2 block inactive and Pf growth 96h inconclusive.
For COc1cc(NS(=O)(=O)c2cc(C(=O)NCCc3ccccn3)ccc2OC)cc(OC)c1 the results were HCV inhibitor inconclusive and AMA1 RON2 block inactive.
For O=C(O)C1C2OC3C(OC(=O)C31)C2Br (centres undefined) the results were HCV inhibitor inactive and AMA1 RON2 block inactive.
For CC(C)Cc1nnc(NC(=O)CCC(=O)NC2CC2)s1 the results were Pf growth 48h inactive, HCV inhibitor inactive, CHX counter inactive, Shiga inhibitor inactive, AMA1 RON2 block inactive and Pf growth 96h inactive.
COC(=O)c1ccc(/C=C/C(=O)OCC(=O)Nc2ncc(Cl)cc2Cl)cc1 was read as Pf growth 48h 12µM, HCV inhibitor inactive, AMA1 RON2 block inactive and Pf growth 96h inconclusive.
Cn1cc(Br)c(NS(=O)(=O)c2ccc(Cl)s2)n1 was read as Pf growth 48h inactive, HCV inhibitor inactive, CHX counter inactive, Shiga inhibitor inactive, AMA1 RON2 block inactive and Pf growth 96h inactive.
C/C(=N\NC(=O)C1CC1c1ccccc1)c1cccc([N+](=O)[O-])c1 (centres undefined) was read as Pf growth 48h inactive, HCV inhibitor inactive, CHX counter inactive, Shiga inhibitor inactive, AMA1 RON2 block inactive and Pf growth 96h 8.28µM.
CC1=NN(c2ccccc2)C(=O)/C1=C/c1c(O)n(-c2ccc(F)cc2)[nH]c1=O was read as Pf growth 48h inactive, HCV inhibitor inactive, CHX counter 24, Shiga inhibitor inactive, AMA1 RON2 block inactive and Pf growth 96h inactive.
For CC1Sc2ccc(S(=O)(=O)N3CCC(C(=O)NCCc4ccccc4)CC3)cc2NC1=O (centres undefined) the results were Pf growth 48h 12µM, HCV inhibitor inconclusive, CHX counter 15, Shiga inhibitor inactive, AMA1 RON2 block inactive and Pf growth 96h inconclusive.
Screening CCn1nc(NS(=O)(=O)c2ccc([N+](=O)[O-])cc2)c2cc3ccccc3nc21 returned Pf growth 48h inactive, HCV inhibitor inactive, CHX counter inactive, Shiga inhibitor inactive, AMA1 RON2 block inactive and Pf growth 96h inconclusive.
`O=C(N/N=C/c1cc([N+](=O)[O-])ccc1O)C12CC3CC(CC(C3)C1)C2` gave Pf growth 48h 8.3µM, HCV inhibitor inconclusive, CHX counter 25, Shiga inhibitor inactive, AMA1 RON2 block inactive and Pf growth 96h inactive.
